According to paper PMC7862700, “An all-to-all approach to the identification of sequence-specific readers for epigenetic DNA modifications on cytosine”:

Experiments:
Test in all cases: DAPPL (digital affinity profiling via proximity ligation, sequencing); 10 mM Tris-HCl pH 7.5, 50 mM NaCl, 1 mM DTT, 4% glycerol, room temperature, 30 min; GST-TFs on glutathione beads, 16-mer random dsDNA library, 0.1% formaldehyde crosslink after washing; high values mean tight binding
[1] = biological target: T1, FLI1 (Homo sapiens, UniProt Q01543 1-452); conditions: protein: recombinant; tags: N-terminal GST; dsDNA, one strand shown
T1 sequence: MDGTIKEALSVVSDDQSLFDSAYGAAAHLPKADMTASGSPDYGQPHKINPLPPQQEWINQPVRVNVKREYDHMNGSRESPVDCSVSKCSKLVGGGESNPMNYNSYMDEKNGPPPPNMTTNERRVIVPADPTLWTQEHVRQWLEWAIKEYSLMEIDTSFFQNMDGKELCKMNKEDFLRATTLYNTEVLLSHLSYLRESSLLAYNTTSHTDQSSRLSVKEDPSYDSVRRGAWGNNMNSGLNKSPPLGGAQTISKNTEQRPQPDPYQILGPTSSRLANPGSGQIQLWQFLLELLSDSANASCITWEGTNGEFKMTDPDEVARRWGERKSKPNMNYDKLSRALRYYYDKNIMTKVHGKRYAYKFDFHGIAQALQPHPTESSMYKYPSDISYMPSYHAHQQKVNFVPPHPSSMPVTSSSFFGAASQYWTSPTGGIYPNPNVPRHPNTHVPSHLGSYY
Procedure, shortened: (§1)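 Human transcription factors carrying a GST fusion were produced in yeast, bound to glutathione beads, tagged with DNA barcodes and pooled together with a tag-only sample. Each pool was held with 200 nmole of a random double-stranded 16-mer DNA library in Tris/NaCl/DTT/glycerol buffer for 30 min at room temperature, then washed, crosslinked in 0.1% formaldehyde, proximity-ligated with BsaI/T4 ligase (1 h, 37 °C), PCR-amplified and sequenced on an Illumina NextSeq500. Binding signal is the read frequency of each hexamer for a given factor divided by its frequency in the tag-only sample.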

[2] = biological target: T2, ELK1 (Homo sapiens, UniProt P19419 1-428); conditions: protein: recombinant; tags: N-terminal GST; dsDNA, one strand shown
T2 sequence: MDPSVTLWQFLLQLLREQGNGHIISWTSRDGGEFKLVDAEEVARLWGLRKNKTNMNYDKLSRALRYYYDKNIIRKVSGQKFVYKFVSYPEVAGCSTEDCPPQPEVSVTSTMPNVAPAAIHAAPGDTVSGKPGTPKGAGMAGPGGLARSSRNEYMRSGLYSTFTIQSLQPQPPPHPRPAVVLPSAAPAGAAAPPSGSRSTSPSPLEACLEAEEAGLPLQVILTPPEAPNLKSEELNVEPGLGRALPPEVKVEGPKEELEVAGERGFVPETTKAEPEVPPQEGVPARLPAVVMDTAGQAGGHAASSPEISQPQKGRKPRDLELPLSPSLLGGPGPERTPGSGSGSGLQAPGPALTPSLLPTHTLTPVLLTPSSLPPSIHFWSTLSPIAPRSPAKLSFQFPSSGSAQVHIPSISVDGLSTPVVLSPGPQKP
Procedure, shortened: as §1

[3] = biological target: T3, GABPA (Homo sapiens, UniProt Q06546 1-454); conditions: protein: recombinant; tags: N-terminal GST; dsDNA, one strand shown
T3 sequence: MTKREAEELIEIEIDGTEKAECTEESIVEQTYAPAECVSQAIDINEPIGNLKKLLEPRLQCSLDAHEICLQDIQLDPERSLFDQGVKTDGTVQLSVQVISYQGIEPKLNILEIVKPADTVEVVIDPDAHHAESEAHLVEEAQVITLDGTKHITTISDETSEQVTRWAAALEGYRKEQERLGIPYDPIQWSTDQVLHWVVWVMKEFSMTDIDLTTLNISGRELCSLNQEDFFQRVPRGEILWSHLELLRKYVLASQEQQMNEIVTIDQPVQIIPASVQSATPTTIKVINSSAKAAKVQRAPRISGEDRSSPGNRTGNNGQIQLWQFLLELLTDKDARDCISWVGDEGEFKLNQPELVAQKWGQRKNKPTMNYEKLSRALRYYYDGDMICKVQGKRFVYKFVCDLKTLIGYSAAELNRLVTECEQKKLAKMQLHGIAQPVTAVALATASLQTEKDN
Procedure, shortened: as §1

[4] = biological target: T4, ERG (Homo sapiens, UniProt P11308 1-479); conditions: protein: recombinant; tags: N-terminal GST; dsDNA, one strand shown
T4 sequence: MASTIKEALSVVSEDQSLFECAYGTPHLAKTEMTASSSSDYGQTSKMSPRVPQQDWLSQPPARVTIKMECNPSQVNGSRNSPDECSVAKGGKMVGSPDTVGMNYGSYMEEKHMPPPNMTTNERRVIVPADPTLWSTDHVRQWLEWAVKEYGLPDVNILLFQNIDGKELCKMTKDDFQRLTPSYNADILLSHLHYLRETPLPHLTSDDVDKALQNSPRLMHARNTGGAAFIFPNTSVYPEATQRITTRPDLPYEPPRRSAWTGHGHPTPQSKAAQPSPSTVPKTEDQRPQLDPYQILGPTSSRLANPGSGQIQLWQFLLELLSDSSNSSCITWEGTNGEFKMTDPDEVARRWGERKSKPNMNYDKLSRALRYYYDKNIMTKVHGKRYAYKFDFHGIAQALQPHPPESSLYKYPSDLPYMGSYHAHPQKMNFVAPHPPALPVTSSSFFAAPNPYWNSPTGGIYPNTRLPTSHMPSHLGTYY
Procedure, shortened: as §1

[5] = biological target: ELF1 (Homo sapiens, UniProt P32519 1-619); conditions: protein: recombinant; tags: N-terminal GST; dsDNA, one strand shown
Sequence of ELF1 (P32519 whole entry): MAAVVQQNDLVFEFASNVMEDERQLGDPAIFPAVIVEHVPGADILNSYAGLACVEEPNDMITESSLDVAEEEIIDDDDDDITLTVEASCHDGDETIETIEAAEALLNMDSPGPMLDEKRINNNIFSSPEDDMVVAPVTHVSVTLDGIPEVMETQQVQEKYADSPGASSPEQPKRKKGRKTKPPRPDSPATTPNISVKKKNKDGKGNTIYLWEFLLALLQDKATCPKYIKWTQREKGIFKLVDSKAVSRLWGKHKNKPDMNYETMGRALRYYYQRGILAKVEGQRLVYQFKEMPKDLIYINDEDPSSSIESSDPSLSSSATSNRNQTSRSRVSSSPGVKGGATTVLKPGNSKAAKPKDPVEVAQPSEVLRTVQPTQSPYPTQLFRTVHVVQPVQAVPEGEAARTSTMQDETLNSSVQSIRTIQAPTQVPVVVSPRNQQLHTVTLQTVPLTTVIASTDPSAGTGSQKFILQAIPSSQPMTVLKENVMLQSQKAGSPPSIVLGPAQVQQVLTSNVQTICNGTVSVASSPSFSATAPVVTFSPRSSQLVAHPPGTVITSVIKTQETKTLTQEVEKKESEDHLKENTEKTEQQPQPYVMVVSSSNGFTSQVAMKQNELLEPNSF
Procedure, shortened: as §1

[6] = biological target: T5, EHF (Homo sapiens, UniProt Q9NZC4 1-300); conditions: protein: recombinant; tags: N-terminal GST; dsDNA, one strand shown
T5 sequence: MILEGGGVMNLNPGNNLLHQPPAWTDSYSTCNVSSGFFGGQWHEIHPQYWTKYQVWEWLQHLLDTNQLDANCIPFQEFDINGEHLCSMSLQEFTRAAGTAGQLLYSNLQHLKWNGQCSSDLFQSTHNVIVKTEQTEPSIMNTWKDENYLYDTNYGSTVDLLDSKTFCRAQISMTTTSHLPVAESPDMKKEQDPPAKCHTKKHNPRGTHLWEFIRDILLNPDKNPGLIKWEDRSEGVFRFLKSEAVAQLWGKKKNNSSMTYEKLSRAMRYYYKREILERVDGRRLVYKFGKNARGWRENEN
Procedure, shortened: as §1

[7] = biological target: SPI1 (Homo sapiens, UniProt P17947 1-270); conditions: protein: recombinant; tags: N-terminal GST; dsDNA, one strand shown
Procedure, shortened: as §1

[8] = biological target: SPIB (Homo sapiens, UniProt Q01892 1-262); conditions: protein: recombinant; tags: N-terminal GST; dsDNA, one strand shown
Sequence of SPIB (Q01892 whole entry): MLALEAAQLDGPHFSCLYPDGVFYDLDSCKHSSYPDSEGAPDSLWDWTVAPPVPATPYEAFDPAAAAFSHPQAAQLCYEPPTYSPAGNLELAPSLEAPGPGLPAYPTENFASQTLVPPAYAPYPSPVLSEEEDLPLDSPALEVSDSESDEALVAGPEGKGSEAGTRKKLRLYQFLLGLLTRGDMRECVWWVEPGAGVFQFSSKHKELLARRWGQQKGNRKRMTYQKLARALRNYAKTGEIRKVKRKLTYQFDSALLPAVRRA
Procedure, shortened: as §1

[9] = biological target: T6, ELK3 (Homo sapiens, UniProt P41970 1-407); conditions: protein: recombinant; tags: N-terminal GST; dsDNA, one strand shown
T6 sequence: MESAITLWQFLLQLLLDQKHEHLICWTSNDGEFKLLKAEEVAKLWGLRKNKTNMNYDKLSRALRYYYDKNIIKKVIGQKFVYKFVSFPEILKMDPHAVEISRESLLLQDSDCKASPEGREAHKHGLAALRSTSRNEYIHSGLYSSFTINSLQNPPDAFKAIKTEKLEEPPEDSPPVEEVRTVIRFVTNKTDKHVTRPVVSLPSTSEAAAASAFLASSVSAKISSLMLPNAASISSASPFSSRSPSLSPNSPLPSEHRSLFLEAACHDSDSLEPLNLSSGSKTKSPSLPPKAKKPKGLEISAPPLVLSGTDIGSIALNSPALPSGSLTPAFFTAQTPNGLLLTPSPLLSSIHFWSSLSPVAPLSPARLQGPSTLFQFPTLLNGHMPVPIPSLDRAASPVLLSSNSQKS
Procedure, shortened: as §1

[10] = biological target: T7, FEV (Homo sapiens, UniProt Q99581 1-238); conditions: protein: recombinant; tags: N-terminal GST; dsDNA, one strand shown
T7 sequence: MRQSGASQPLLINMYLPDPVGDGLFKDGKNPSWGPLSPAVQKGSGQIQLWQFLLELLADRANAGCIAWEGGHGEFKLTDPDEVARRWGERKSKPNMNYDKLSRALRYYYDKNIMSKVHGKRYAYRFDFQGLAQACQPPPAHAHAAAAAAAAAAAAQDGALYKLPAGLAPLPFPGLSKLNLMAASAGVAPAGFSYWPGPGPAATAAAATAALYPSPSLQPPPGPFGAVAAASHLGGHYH
Procedure, shortened: as §1

[11] = biological target: ETV5 (Homo sapiens, UniProt P41161 1-510); conditions: protein: recombinant; tags: N-terminal GST; dsDNA, one strand shown
Sequence of ETV5 (P41161 whole entry): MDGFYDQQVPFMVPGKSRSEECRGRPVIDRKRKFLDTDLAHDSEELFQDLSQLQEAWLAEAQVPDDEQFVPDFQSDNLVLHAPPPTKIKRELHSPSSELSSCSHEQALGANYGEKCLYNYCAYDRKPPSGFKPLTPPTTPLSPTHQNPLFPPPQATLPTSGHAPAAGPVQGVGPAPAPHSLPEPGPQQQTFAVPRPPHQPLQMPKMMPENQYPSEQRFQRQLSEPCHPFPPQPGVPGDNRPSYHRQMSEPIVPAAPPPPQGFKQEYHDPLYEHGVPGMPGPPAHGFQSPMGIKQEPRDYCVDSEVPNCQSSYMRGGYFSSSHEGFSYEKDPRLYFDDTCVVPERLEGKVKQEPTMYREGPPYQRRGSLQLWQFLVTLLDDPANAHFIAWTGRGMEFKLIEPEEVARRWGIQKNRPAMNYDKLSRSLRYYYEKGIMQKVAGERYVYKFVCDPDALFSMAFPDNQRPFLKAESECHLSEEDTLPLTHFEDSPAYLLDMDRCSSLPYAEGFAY
Procedure, shortened: as §1

[12] = biological target: HSF1 (Homo sapiens, UniProt Q00613 1-529); conditions: protein: recombinant; tags: N-terminal GST; chain copies: 3; dsDNA, one strand shown
Sequence of HSF1 (Q00613 whole entry): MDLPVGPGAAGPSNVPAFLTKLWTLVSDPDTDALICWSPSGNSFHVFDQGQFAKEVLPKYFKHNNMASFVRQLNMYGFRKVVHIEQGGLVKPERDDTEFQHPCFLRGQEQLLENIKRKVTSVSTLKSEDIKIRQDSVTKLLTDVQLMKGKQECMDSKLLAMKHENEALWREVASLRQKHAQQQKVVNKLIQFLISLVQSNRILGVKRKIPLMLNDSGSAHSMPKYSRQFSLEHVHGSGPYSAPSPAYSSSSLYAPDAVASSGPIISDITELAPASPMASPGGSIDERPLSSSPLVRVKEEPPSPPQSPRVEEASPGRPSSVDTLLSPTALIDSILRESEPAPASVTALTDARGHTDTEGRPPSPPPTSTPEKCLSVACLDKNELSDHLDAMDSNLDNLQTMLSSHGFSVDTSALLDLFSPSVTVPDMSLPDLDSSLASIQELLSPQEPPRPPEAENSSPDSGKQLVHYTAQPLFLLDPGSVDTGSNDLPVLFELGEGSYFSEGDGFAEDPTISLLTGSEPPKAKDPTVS
Procedure, shortened: as §1

[13] = biological target: T8, SPIC (Homo sapiens, UniProt Q8N5J4 1-248); conditions: protein: recombinant; tags: N-terminal GST; dsDNA, one strand shown
T8 sequence: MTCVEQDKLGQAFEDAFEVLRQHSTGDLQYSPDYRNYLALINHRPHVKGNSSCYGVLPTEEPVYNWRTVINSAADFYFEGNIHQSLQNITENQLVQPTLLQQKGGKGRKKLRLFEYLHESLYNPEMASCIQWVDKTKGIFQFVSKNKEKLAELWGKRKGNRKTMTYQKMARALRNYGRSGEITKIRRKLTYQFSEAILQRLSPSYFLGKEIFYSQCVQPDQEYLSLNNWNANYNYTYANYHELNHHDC
Procedure, shortened: as §1

[14] = biological target: ELF4 (Homo sapiens, UniProt Q99607 1-663); conditions: protein: recombinant; tags: N-terminal GST; dsDNA, one strand shown
Sequence of ELF4 (Q99607 whole entry): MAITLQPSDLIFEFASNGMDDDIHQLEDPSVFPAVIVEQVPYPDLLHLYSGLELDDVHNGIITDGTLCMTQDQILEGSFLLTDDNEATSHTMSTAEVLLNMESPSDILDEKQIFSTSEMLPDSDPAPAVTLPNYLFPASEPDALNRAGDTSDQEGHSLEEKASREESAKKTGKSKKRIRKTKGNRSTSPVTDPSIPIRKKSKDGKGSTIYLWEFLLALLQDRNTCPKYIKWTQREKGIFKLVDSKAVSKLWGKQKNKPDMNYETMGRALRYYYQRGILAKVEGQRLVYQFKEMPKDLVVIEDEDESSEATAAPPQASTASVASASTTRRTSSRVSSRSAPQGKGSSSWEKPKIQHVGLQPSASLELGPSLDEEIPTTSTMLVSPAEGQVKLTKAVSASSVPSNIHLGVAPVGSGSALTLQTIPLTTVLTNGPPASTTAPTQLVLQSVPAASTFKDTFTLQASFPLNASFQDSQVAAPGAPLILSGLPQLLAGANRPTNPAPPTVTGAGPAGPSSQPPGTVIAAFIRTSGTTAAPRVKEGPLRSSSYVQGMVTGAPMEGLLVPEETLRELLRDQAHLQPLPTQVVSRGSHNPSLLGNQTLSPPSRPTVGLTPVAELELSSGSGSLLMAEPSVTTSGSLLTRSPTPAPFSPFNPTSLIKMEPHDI
Procedure, shortened: as §1

[15] = biological target: T9, ELK4 (Homo sapiens, UniProt P28324-2 1-405); conditions: protein: recombinant; tags: N-terminal GST; dsDNA, one strand shown
T9 sequence: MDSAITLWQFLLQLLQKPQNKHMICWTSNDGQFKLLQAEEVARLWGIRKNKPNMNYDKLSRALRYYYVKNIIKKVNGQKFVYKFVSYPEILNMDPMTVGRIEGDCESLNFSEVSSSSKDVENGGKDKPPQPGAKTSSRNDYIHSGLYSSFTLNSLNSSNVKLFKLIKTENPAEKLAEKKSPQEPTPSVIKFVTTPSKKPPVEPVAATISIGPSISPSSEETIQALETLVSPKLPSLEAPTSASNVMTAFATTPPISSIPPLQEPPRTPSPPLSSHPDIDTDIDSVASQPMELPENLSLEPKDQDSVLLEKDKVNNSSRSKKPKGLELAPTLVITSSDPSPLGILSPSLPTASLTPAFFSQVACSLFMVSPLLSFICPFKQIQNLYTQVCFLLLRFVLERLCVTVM
Procedure, shortened: as §1

[16] = biological target: T10, ETV2 (Homo sapiens, UniProt O00321 1-342); conditions: protein: recombinant; tags: N-terminal GST; dsDNA, one strand shown
T10 sequence: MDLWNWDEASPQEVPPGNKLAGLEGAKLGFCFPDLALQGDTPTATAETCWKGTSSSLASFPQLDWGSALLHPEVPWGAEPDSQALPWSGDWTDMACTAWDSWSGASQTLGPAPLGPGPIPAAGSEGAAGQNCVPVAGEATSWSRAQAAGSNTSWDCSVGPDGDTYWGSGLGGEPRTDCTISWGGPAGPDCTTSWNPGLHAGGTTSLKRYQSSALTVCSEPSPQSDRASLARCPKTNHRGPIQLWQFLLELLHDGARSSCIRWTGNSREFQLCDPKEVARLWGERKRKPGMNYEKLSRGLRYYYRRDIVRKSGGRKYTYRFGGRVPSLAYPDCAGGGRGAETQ
Procedure, shortened: as §1

[17] = biological target: T11, ELF3 (Homo sapiens, UniProt P78545 1-371); conditions: protein: recombinant; tags: N-terminal GST; dsDNA, one strand shown
T11 sequence: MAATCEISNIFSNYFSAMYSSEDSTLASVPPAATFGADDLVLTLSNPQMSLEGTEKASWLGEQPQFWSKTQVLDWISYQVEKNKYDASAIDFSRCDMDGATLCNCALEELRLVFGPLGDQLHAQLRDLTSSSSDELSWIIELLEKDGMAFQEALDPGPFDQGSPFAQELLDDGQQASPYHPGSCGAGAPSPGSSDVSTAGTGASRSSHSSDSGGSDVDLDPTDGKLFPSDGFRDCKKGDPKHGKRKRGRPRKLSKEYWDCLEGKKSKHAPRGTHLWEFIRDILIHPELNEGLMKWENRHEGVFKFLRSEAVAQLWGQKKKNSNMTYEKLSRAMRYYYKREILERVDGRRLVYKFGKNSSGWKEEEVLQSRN
Procedure, shortened: as §1

[18] = biological target: CRX (Homo sapiens, UniProt O43186 1-299); conditions: protein: recombinant; tags: N-terminal GST; dsDNA, one strand shown
Sequence of CRX (O43186 whole entry): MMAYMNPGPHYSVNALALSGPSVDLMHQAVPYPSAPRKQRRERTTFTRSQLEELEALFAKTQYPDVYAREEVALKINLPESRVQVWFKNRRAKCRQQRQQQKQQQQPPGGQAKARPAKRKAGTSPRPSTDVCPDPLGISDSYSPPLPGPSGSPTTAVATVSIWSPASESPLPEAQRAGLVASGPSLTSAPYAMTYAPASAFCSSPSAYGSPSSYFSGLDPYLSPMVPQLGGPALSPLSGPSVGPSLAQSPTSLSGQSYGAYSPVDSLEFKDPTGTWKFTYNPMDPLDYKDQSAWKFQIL
Procedure, shortened: as §1

[19] = biological target: ETV1 (Homo sapiens, UniProt P50549 1-477); conditions: protein: recombinant; tags: N-terminal GST; dsDNA, one strand shown
Sequence of ETV1 (P50549 whole entry): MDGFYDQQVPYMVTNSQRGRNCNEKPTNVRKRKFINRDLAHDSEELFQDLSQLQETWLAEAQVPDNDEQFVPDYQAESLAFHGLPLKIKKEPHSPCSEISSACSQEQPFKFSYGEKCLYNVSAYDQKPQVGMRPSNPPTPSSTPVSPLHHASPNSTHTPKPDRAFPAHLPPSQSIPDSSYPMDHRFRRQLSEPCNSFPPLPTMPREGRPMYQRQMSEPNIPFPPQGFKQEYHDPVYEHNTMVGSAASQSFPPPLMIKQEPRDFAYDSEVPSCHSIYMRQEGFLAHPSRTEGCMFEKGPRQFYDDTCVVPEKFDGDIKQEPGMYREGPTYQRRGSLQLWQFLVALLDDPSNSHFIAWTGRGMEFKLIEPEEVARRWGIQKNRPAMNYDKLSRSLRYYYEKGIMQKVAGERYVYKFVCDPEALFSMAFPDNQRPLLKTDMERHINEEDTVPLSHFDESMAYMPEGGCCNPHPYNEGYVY
Procedure, shortened: as §1

TTAATG
binding signal [1]: 1.24 fold enrichment (6-mer frequency, TF over GST control)
binding signal [2]: 1.27 fold enrichment (6-mer frequency, TF over GST control)
binding signal [3]: 1.3 fold enrichment (6-mer frequency, TF over GST control)
binding signal [4]: 1.14 fold enrichment (6-mer frequency, TF over GST control)
binding signal [5]: 1.17 fold enrichment (6-mer frequency, TF over GST control)
binding signal [6]: 1.19 fold enrichment (6-mer frequency, TF over GST control)
binding signal [7]: 1.24 fold enrichment (6-mer frequency, TF over GST control)
binding signal [8]: 1.2 fold enrichment (6-mer frequency, TF over GST control)
binding signal [9]: 1.14 fold enrichment (6-mer frequency, TF over GST control)
binding signal [10]: 1.12 fold enrichment (6-mer frequency, TF over GST control)
binding signal [11]: 1.27 fold enrichment (6-mer frequency, TF over GST control)
binding signal [12]: 1.89 fold enrichment (6-mer frequency, TF over GST control)
binding signal [13]: 1.24 fold enrichment (6-mer frequency, TF over GST control)
binding signal [14]: 1.26 fold enrichment (6-mer frequency, TF over GST control)
binding signal [15]: 1.21 fold enrichment (6-mer frequency, TF over GST control)
binding signal [16]: 1.31 fold enrichment (6-mer frequency, TF over GST control)
binding signal [17]: 1.21 fold enrichment (6-mer frequency, TF over GST control)
binding signal [18]: 2.75 fold enrichment (6-mer frequency, TF over GST control)
binding signal [19]: 1.29 fold enrichment (6-mer frequency, TF over GST control)
